In PubChem BioAssay AID1256 (The Scripps Research Institute Molecular Screening Center, 2008):
This is one part of the list. Unmarked numbers belong to inactive results. Calls of active or inactive are those of the source. Cut-off read from the data, not from the text of the source: active = inhibition above about 20%; inactive = the rest.

target: Neuropeptide Y receptor type 1 (Homo sapiens) (UniProt P25929); experiment: blockade of human NPY-Y1 in cells – counter-screen for NPY-Y2 antagonist project (AID 1256); conditions: cell-based NPY-Y1 antagonism counterscreen; at 3.6 µM; active compounds read high;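 note: cells challenged with NPY then isoproterenol with cAMP sensed through a CNG channel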
Sequence (P25929 whole entry, looked up): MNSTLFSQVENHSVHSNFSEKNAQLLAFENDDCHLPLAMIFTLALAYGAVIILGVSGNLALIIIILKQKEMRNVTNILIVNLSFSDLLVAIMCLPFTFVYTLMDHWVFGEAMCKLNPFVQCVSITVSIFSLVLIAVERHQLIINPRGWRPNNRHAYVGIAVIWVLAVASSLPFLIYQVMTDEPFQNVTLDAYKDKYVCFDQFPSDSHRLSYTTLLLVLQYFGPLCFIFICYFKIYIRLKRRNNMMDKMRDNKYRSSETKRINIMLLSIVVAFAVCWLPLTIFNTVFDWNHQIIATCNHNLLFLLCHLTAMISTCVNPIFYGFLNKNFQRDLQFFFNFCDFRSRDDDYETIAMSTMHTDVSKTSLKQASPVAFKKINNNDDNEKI

**Q.** For `CCCc1nc(SCC(=O)Nc2ccccc2OC)c2c(=O)n(C)c(=O)n(C)c2n1`, which inhibition is on record?
**A.** Its inhibition is 20.6% (active).

**Q.** Which inhibition does the source give for `N#Cc1ccc(N2Cc3ccccc3/C2=N/C(=O)Nc2ccc(Cl)cc2)cc1` here?
**A.** The inhibition was 100% (active).

**Q.** Which inhibition does the source give for `Cc1ccc(NC(=O)CN2CCC3(O)CCCCC3C2c2ccc3c(c2)OCO3)c(C)c1` (centres undefined) here?
**A.** The inhibition was 5.96%.

**Q.** Which inhibition does the source give for `Cc1ccc(C2=NN(C)c3nc4ccccc4n3C2)cc1` here?
**A.** Its inhibition is 8.4%.

**Q.** Which inhibition does the source give for `COC(=O)c1ccc(CSc2nc3cc(Cl)ccc3o2)cc1` here?
**A.** The inhibition was 11.2%.

**Q.** How did the inhibition turn out when `Cc1cc(C)nc(-n2ncc3c2CC(c2ccc(C(C)C)cc2)CC3=O)n1` (centres undefined) was run?
**A.** Its inhibition is 20.4% (active).

**Q.** How did the inhibition turn out when `O=C(CC(O)(C(F)(F)F)C(F)(F)F)Nc1ccc(Cl)c(Cl)c1` was run?
**A.** The inhibition was 20.5% (active).

**Q.** `O=S(=O)(Cc1cc(Sc2ccccc2)nc(-c2ccccc2)n1)c1ccccc1` was tested. Which inhibition did it give?
**A.** Its inhibition is 11.8%.

**Q.** Which inhibition does the source give for `COc1cccc(-c2ccc(C#N)c(SCC(=O)NCCc3ccc(Cl)cc3)n2)c1` here?
**A.** Its inhibition is 9.97%.

**Q.** For `Cc1ccccc1N1CCN(CCCOc2ccc3c(C)cc(=O)oc3c2)CC1`, which inhibition is on record?
**A.** Its inhibition is 19.3%.

**Q.** For `C=CCNCCCCOc1ccccc1`, which inhibition is on record?
**A.** Its inhibition is -1.26%.

**Q.** How did the inhibition turn out when `CCCCCNC(=O)Cc1ccc(OC)cc1` was run?
**A.** The inhibition was 1.16%.

**Q.** How did the inhibition turn out when `O=C(Oc1ccccc1)Oc1ccc2c(c1)oc(=O)c1ccccc12` was run?
**A.** Its inhibition is 3.68%.

**Q.** `N=c1n(Cc2ccc(Cl)cc2)c2ccccc2n1CC(O)c1ccco1` (centres undefined) was tested. Which inhibition did it give?
**A.** The inhibition was 13.8%.

**Q.** For `c1ccc(-c2cc3c(NCC4COc5ccccc5O4)ncnc3s2)cc1` (centres undefined), which inhibition is on record?
**A.** The inhibition was 19.3%.

**Q.** How did the inhibition turn out when `COc1ccc(-c2nc3ccccc3n2CCC(C)C)cc1OC` was run?
**A.** Its inhibition is 8.19%.

**Q.** Which inhibition does the source give for `COc1ccc(/C=C/C(=O)NC(=S)NN2CCCCC2c2cccnc2)cc1` (centres undefined) here?
**A.** Its inhibition is 29.1% (active).

**Q.** How did the inhibition turn out when `CCOc1ccc(S(=O)(=O)N/N=C(\C)c2ccc(Cl)c(Cl)c2Cl)cc1` was run?
**A.** The inhibition was 17.7%.

**Q.** Which inhibition does the source give for `COc1ccc(-c2noc(COc3ccc(Cl)c(C)c3)n2)cc1` here?
**A.** The inhibition was 13.3%.

**Q.** With `COc1ccc(NC(=O)/C(Cl)=C(/Cl)S(=O)Cc2ccc(C)cc2)cn1` (centres undefined) as the molecule, how does the inhibition read?
**A.** Its inhibition is 42.1% (active).

**Q.** `CCOc1ccc(C(O)Cn2c(=N)n(CCN3CCCCC3)c3ccccc32)cc1` (centres undefined) was tested. Which inhibition did it give?
**A.** Its inhibition is 13.1%.

**Q.** How did the inhibition turn out when `COc1ccc(/C(N)=N/OC(=O)CCCc2ccccc2)cc1` was run?
**A.** The inhibition was 6.54%.

**Q.** Which inhibition does the source give for `Cc1ccc(S(=O)(=O)N(Cc2ccc(Cl)cc2)c2ccccc2C(=O)NCc2cccnc2)cc1` here?
**A.** Its inhibition is 28.4% (active).

**Q.** How did the inhibition turn out when `Cc1cccc(OCC(O)Cn2c(=N)n(CCN3CCOCC3)c3ccccc32)c1` (centres undefined) was run?
**A.** Its inhibition is 4.2%.

**Q.** How did the inhibition turn out when `Cc1ccccc1OC(=O)Cn1c(C(F)(F)F)nc2ccccc21` was run?
**A.** Its inhibition is 7.05%.

**Q.** `Cc1ccc(CCC(=O)Nc2ncc(Cc3cc(Cl)ccc3Cl)s2)o1` was tested. Which inhibition did it give?
**A.** Its inhibition is 18.8%.

**Q.** Which inhibition does the source give for `CC12CN(Cc3ccccc3)CC(C)(CN(Cc3ccccc3)C1)C2=NO` here?
**A.** The inhibition was 13.2%.

**Q.** For `N#Cc1ccc(C(c2nnnn2CCc2ccccc2)N2CCCCCC2)cc1` (centres undefined), which inhibition is on record?
**A.** The inhibition was 7.96%.

**Q.** Which inhibition does the source give for `CN(C)Cc1ccc(F)cc1Sc1cc(Cl)ccc1Cl` here?
**A.** The inhibition was 11.3%.

**Q.** For `Cc1cc(C(=O)OCC(=O)N2c3ccccc3NC(=O)C2(C)C)c(C)n1-c1ccccc1`, which inhibition is on record?
**A.** Its inhibition is 5.21%.

**Q.** `CCOC(=O)C(C)Sc1nc2ccccc2c(=O)n1CC1CCCCC1` (centres undefined) was tested. Which inhibition did it give?
**A.** The inhibition was 7.75%.

**Q.** Which inhibition does the source give for `O=C(Nc1nnc(SCc2c(Cl)cccc2Cl)s1)C1CCCO1` (centres undefined) here?
**A.** Its inhibition is 12.1%.

**Q.** `CCCCC(O)(CCCC)C(=O)NN(C(=O)CCl)c1ccccc1` was tested. Which inhibition did it give?
**A.** The inhibition was 7.18%.

**Q.** `O=C1CC(c2cccc(Cl)c2)CC(O)=C1C=Nc1ccccc1` (centres undefined) was tested. Which inhibition did it give?
**A.** The inhibition was 17.3%.
